Holding throughout (design): scale not given: direction of the effect not stated beside the values
Experiment [1] has as its target Protein translocase subunit SecA (Escherichia coli (strain K12)) (UniProt P10408). Briefly: Assay to Identify E. coli SecA ATPase Inhibitors. The experiment is classed as functional. Conditions: 30 µM.
The target in experiment [2] is T1, Ubiquitin-activating enzyme e1, putative (Leishmania donovani (strain BPK282A1)) (UniProt E9BSI1).
T1 sequence (whole entry): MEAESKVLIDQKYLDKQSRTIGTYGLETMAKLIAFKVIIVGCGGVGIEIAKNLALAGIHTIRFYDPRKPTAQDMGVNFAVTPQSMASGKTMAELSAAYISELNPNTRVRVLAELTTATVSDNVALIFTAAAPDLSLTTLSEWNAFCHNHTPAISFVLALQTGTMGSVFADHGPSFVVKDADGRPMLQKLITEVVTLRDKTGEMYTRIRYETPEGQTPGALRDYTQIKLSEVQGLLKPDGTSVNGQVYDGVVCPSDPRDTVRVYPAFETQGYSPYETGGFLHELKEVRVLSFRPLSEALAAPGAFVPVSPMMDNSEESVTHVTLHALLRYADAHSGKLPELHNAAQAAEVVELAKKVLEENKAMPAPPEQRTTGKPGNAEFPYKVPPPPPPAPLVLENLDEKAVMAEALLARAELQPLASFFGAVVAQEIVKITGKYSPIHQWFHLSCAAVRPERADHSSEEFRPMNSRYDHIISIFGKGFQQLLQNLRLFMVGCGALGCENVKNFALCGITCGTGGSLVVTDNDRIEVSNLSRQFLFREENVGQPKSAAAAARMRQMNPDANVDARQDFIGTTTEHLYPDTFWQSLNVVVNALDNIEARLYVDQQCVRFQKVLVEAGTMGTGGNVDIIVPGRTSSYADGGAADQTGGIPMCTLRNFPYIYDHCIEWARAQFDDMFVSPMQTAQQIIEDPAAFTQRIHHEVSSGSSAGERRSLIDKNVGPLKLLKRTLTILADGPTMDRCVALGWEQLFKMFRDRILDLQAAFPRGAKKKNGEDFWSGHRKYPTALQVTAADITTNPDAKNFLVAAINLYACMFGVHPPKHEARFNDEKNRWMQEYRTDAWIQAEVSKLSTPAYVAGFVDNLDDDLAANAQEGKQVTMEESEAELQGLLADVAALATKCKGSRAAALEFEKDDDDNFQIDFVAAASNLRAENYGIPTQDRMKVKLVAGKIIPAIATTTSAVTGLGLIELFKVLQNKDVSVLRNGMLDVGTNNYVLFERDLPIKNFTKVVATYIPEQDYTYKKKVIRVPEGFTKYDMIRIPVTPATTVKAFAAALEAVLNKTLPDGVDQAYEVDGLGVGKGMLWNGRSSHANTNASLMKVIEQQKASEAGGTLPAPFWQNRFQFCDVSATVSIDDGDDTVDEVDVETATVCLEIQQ
As to the kind of experiment: Leishmania donovani Ubiquitin Activating Enzyme (LdE1). Conditions: 30 µM. Type of experiment: functional.

The target in experiment [3] is AMP-activated protein kinase, AMPK (Homo sapiens) (UniProt P54646+O43741+P54619+Q9UGJ0+Q9Y478+Q13131+Q9UGI9). Briefly: AMP-dependent Kinase enzyme assay. An in vitro enzyme assay that detects ADP turnover that is directly proportional to AMPK activity. This uses naive AMPK that is activated during the assay with MK-8722. The experiment is classed as functional. Conditions: 30 µM.

Experiment [4] has as its target Sialic acid-binding Ig-like lectin 9 (Homo sapiens) (UniProt Q9Y336). As to the kind of experiment: Hs-Siglec9 ALPHAscreen SOP 20170721. The following applies: 10 µM. On the technique in general: Alpha assays give light when donor and acceptor beads are brought close together.
The test system of the next experiment is Trypanosoma cruzi. Briefly: Trypanosoma cruzi phosphomannomutase and mannose-1-phosphate guanylyltransferase assay. The experiment is classed as functional. The following applies: 10 µM.
The target in experiment [5] is T2, Arginase-2, mitochondrial (Homo sapiens) (UniProt P78540).
T2 sequence (whole entry): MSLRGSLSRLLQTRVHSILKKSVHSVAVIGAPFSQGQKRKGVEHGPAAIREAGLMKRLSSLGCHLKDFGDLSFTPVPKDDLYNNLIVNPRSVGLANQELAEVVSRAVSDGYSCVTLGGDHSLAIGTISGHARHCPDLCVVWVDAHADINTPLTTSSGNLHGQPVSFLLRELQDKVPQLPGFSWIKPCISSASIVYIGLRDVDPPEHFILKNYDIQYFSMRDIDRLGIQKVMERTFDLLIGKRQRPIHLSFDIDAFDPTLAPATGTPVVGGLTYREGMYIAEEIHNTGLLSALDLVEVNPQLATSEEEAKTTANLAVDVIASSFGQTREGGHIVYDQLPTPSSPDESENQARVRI
Briefly: in vitro enzyme assay to detect the production of urea directly proportional to the activity of Arginase II. Also: in the data most compounds retested in dose-response had high values. Conditions: 33.3 µM. Type of experiment: functional.

For experiment [6], the target named is T3, Proteasome subunit beta (Trypanosoma cruzi) (UniProt O96673).
T3 sequence (whole entry): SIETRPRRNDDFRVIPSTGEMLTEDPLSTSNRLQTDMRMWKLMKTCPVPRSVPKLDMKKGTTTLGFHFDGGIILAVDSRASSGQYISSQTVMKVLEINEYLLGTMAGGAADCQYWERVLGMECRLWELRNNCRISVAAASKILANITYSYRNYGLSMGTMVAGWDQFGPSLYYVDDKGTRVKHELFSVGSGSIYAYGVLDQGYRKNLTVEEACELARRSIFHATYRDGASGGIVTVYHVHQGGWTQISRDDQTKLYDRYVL
Briefly: Trypanosoma cruzi proteasome chymotrypsin-like activity (TcProtChymo) assay. Also: in the data most compounds retested in dose-response had high values. Type of experiment: functional. Conditions: 9.37 µM.

For a further experiment, the species on record is Homo sapiens. Briefly: To identify inhibition of the IFN signalling (Jak-Stat) pathway via expression of an eGFP reporter gene under the control of an IFN-stimulated response element (ISRE) containing MxA promoter. The experiment is classed as functional. The following applies: 30 µM. (In general: A reporter such as luciferase makes a cellular process visible.)

Experiment [7] concerns the target T4, Tyrosyl-tRNA synthetase, putative (Trypanosoma cruzi (strain CL Brener)) (UniProt Q4DSP6).
T4 sequence (whole entry): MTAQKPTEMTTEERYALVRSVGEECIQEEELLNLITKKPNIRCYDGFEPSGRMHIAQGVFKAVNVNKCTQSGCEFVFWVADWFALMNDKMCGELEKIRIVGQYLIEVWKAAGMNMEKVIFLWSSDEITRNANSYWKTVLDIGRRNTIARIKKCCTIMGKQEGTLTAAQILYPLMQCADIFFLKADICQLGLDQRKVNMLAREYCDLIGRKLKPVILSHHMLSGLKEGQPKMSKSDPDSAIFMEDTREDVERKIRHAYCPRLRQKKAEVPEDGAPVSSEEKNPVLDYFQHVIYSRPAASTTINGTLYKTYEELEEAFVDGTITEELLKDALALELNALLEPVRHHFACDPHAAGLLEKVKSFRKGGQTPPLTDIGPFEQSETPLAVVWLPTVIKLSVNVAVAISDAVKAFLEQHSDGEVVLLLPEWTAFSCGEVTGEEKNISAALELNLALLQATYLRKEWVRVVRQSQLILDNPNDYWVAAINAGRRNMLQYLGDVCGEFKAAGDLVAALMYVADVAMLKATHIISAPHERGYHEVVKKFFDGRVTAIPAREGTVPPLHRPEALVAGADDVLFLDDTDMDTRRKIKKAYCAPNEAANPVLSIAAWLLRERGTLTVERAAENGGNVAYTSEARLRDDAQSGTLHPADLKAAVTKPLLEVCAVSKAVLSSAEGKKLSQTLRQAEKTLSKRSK
Briefly: Trypanosoma cruzi tyrosyl tRNA synthetase (TcYRS) _High Tyrosine SOP. Also: in the data most compounds retested in dose-response had high values. Type of experiment: functional. The following applies: 30 µM.

The target in experiment [8] is T4, Tyrosyl-tRNA synthetase, putative (Trypanosoma cruzi (strain CL Brener)). As to the kind of experiment: Trypanosoma cruzi tyrosyl tRNA synthetase (TcYRS) SOP. The following applies: 30 µM. The experiment is classed as functional.
The target in experiment [9] is Chromo domain-containing protein 1 (Saccharomyces cerevisiae (strain ATCC 204508 / S288c) (Baker's yeast)) (UniProt P32657). As to the kind of experiment: ScCHD-1 Enzyme Inhibition Assay. Also: in the data most compounds retested in dose-response had high values. The experiment is classed as functional. The following applies: 30 µM.

Structures are written as SMILES. For some of these results: Entries with a potency or affinity are not part of this list.

Chain of Protein translocase subunit SecA (Escherichia coli (strain K12)) (P10408 whole entry): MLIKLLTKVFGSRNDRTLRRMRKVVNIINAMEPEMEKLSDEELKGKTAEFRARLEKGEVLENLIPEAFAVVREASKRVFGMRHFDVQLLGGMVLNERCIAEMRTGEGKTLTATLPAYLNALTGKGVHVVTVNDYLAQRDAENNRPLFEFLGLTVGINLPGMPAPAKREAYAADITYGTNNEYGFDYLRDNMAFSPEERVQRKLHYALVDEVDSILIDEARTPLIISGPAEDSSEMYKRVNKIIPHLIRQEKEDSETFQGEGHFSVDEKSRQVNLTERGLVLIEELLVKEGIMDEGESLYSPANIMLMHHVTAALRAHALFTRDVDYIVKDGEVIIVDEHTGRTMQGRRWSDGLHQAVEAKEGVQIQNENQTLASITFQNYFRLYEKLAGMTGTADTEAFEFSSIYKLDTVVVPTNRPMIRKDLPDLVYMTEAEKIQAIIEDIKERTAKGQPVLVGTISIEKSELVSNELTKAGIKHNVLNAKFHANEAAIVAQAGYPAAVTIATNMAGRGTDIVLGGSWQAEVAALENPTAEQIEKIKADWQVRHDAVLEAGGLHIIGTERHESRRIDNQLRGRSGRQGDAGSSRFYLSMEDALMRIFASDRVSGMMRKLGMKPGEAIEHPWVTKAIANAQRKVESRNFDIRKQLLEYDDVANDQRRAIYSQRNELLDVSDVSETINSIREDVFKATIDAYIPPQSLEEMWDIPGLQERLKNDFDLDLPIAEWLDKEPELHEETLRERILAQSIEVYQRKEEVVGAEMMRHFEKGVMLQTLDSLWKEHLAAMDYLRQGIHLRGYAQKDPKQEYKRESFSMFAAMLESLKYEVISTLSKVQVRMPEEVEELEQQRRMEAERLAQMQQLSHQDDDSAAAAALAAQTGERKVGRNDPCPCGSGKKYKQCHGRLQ
Chain of Sialic acid-binding Ig-like lectin 9 (Homo sapiens) (Q9Y336 whole entry): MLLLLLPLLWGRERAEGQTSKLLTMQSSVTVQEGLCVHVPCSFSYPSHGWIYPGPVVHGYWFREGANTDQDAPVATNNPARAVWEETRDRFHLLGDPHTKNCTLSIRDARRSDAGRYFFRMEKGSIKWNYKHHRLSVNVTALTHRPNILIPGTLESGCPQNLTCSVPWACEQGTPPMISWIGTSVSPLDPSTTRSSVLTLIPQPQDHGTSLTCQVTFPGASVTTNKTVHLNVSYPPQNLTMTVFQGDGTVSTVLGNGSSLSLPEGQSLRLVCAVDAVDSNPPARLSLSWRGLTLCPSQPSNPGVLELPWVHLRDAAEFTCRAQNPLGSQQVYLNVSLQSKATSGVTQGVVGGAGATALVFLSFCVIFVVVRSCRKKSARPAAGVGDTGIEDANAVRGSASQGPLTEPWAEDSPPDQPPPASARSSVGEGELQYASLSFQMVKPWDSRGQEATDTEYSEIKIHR
Chain of Chromo domain-containing protein 1 (Saccharomyces cerevisiae (strain ATCC 204508 / S288c) (Baker's yeast)) (P32657 whole entry, the tested form may be a part): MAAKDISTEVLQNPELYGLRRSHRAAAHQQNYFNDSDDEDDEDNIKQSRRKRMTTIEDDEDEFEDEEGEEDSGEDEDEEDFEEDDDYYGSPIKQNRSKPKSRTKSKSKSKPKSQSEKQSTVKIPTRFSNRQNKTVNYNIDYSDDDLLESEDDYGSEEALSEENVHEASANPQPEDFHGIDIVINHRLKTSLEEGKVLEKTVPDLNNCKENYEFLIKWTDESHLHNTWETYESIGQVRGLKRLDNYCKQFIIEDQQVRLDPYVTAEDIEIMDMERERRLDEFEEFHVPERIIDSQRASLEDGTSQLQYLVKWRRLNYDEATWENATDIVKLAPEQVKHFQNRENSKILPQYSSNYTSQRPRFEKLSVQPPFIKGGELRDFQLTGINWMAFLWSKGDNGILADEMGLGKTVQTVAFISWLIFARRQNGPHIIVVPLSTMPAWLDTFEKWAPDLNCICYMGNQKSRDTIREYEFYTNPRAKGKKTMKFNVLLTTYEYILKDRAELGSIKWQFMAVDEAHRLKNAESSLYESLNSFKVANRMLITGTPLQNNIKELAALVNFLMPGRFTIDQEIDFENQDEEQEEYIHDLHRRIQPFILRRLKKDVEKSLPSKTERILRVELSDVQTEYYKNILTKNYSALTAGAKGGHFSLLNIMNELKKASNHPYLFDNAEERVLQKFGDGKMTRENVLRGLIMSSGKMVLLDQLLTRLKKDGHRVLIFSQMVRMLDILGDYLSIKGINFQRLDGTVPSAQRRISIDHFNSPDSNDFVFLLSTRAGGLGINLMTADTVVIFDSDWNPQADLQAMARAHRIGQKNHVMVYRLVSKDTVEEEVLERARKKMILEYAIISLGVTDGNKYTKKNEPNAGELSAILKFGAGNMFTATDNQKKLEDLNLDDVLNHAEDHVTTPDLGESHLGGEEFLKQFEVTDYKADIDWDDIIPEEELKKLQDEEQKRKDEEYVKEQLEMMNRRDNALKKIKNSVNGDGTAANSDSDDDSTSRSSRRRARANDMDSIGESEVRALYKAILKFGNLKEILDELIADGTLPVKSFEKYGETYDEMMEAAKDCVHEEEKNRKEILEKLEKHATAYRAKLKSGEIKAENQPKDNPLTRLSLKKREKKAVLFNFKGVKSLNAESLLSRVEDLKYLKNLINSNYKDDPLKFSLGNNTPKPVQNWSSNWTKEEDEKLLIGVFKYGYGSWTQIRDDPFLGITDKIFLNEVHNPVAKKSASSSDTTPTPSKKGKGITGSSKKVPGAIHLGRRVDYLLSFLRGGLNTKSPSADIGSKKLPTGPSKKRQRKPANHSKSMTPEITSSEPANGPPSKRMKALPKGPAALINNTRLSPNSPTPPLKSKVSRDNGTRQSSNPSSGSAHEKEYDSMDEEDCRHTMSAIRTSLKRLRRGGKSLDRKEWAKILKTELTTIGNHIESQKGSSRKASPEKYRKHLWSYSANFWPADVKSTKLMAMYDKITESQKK

As to `CC(C)C(=O)NC1CCN(Cc2cccc3c2OCCO3)CC1`, the Percent Effect in experiment [1] is -2.08%; in experiment [2] it was -1.27%; in experiment [3], 4.8%; in experiment [4], 0.497%; with Trypanosoma cruzi it was -2.36%; in experiment [5], 3.66%. The Percent Effect in experiment [6] was -2.06%; in the experiment listed under Homo sapiens, 17.1%; in experiment [7] it was 2.08%; in experiment [8], -2.53%; in [9] it was -21.1%.

On to `Cc1nc(C)n(CC2CCCCN2CC(=O)Nc2ccncc2)n1` (stereo not drawn), for which the Percent Effect in experiment [1] was 1.21%; in experiment [2], 23.4%; in experiment [3] it was -4.4%; in experiment [4] it was -2.19%; in the experiment with Trypanosoma cruzi it was -9.74%; in [5], 3.56%. The Percent Effect in [6] is 8.11%; in the experiment listed under Homo sapiens it was 27.5%; in [7] it was 5.83%; in experiment [8] it was -2.44%; in experiment [9], -9.59%.

Regarding `COc1cc2nc3n(c(=O)c2cc1OC)CCN(C(C)=O)CC3`, the Percent Effect in experiment [1] is -1.86%; in experiment [2], 4.05%; in [3], 9.32%; in experiment [4], 3.01%; with Trypanosoma cruzi it was 0.593%; in [5], -1.16%. Besides, the Percent Effect was 5.62% in experiment [6]; 11.5% in the experiment filed under Homo sapiens; 1.07% in experiment [7]; 11.7% in [8]; -1.39% in experiment [9].

On to `COc1cccc(CN(C)C(=O)Nc2ccc3c(c2)OCCO3)c1`, for which the Percent Effect was -0.723% in experiment [1]; 18.4% in experiment [2]; -0.168% in experiment [3]; -10.2% in experiment [4]; 0.0974% in the experiment on Trypanosoma cruzi; 2.37% in [5]. Further, the Percent Effect in experiment [6] is 26.6%; in the experiment filed under Homo sapiens, 22.9%; in experiment [7], 1.06%; in [8] it was 10.4%; in [9], -8.52%.

Take `OC[C@H]1CC[C@]2(CC1)CN(Cc1ccccn1)Cc1ccccc1O2`: the Percent Effect is -1.22% in [1]; 1.35% in experiment [2]; 15.4% in [3]; 4.6% in [4]; -3.56% with Trypanosoma cruzi; 1.16% in [5]. The Percent Effect was 1.25% in experiment [6]; 5.31% in the experiment listed under Homo sapiens; 5.38% in experiment [7]; 3.9% in [8]; -8.96% in experiment [9].

With `CCCc1nc(N2CCN(CC)CC2)c2c(n1)c(C)nn2CC`, the Percent Effect in [1] was -0.47%; in experiment [2], 7.79%; in [3], 2.46%; in [4] it was 26.2%; in the experiment on Trypanosoma cruzi, 5.01%; in experiment [5], -6.9%. Moreover, the Percent Effect is 10.5% in experiment [6]; 10.3% in the experiment listed under Homo sapiens; 7.53% in experiment [7]; 16.1% in experiment [8]; -5.13% in experiment [9].

As to `Cc1nn(C)c(Cl)c1C1CCCN1CCc1ccccn1` (stereo not drawn), the Percent Effect in experiment [1] is 3.64%; in experiment [2], -3.8%; in experiment [3], 12.3%; in [4] it was 1.51%; in the experiment with Trypanosoma cruzi, -1.74%; in [5] it was 7.53%. The Percent Effect in experiment [6] was 5.83%; in the experiment listed under Homo sapiens it was 4.77%; in experiment [7], -1.04%; in [8], 2.53%; in experiment [9] it was -11.7%.

With `CN(Cc1cnn(C)c1)C(=O)NC1CCN(Cc2ccccn2)CC1`, the Percent Effect in experiment [1] was -4.71%; in [2], 15.6%; in [3], 2.19%; in experiment [4], -0.77%; in the experiment with Trypanosoma cruzi it was -8.99%; in [5] it was 0.356%. Moreover, the Percent Effect was 4.22% in experiment [6]; 15.9% in the experiment listed under Homo sapiens; 3.88% in experiment [7]; 7.32% in experiment [8]; -3.83% in experiment [9].

Values taken from ChEMBL document CHEMBL3988442, “University of Dundee, Small-Polar-MMV Screening Library” (2021).
